High-throughput results: PubChem, National Center for Advancing Translational Sciences (NCATS)
Rows were chosen to be rich in hits. Some 1.1% of all compounds tested hit in one or more screens of this group.
uPA generation = qHTS for Inhibitors of Cell Surface uPA Generation; cell surface uPA generation assay, qHTS; Potency, µM (top dose mostly 38.3 µM), actives largely listed as inhibitors; 330,000 compounds, 0.31% hits; active = well fitted inhibition curve with a large enough effect; inconclusive = small, poorly fitted or top-dose-only effect; inactive = no such curve, though single readings can be large or run the other way; tested in mouse RAW 264.7 cells; also: nearly all actives have a fitted effect of over 55% in size
MBNL1 CUG block = qHTS Assay for Inhibitors of MBNL1-poly(CUG) RNA binding. Muscleblind-like protein 1 (Homo sapiens), Q9NR56. TR-FRET MBNL1-His/biotin-(CUG)12 binding, 665/545 ratio. Potency, µM (highest dose often 57.5 µM), most hits filed as inhibitors. 280,000 compounds, 0.036% hits; active = well fitted inhibition curve with a large enough effect in the signal ratio, with a control signal flat, not every such curve was filed as active; inconclusive = small, poorly fitted or top-dose-only effect, or effect the other way, or a change in a side signal; inactive = no such curve, though single readings can be large or run the other way; the % refers to the signal ratio
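Ratiometric TR-FRET (665 over 545 nm, excitation 340 nm) tracks disruption of MBNL1-His/biotin-(CUG)12 complex after 60 min at room temperature, with compounds at 92 nM to 58 uM final.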
Mito fusion act = qHTS Assay for Small Molecule Inhibitors of Mitochondrial Division or Activators of Mitochondrial Fusion. S. cerevisiae fusion-defective mutant growth rescue, CellTiterGlo 48 h. Potency, µM (doses to about 46.1 µM), usual class: activators. 320,000 compounds, 0.23% hits. AID 485298, 2010; active = well fitted activation curve with a large enough effect; inconclusive = small, poorly fitted or top-dose-only effect; inactive = no such curve, though single readings can be large or run the other way; also: nearly all actives have a fitted effect of over 45% in size
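Read-out: ATP-based luminescence (CellTiterGlo, 10 min ambient) reporting growth of fusion-defective ts yeast after 48 hours at 37C on glycerol/ethanol YPEG medium in the presence of compound.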
CtBP-E1A inh = qHTS Assay for Inhibitors of the CtBP/E1A Interaction; AlphaScreen GST-E1A/His-CtBP binding, 1536-well; hits give low values; AID 651724, 2012; activity change, % (test concentration not listed); 340,000 compounds, 0.49% hits; CtBP / adenovirus E1A interaction (AlphaScreen)
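Steps: dispense buffer (Tris pH 8.0, NaCl 300 mM, TCEP 1 mM, BSA, Tween 20); add 5X protein mix (GST-E1A, His-CtBP, 125 nM each); pin 23 nL compound; 2 h at 37 °C, dark; add 5X beads (50 ug/mL); 1 h; read.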
Six1-Eya2 inh = qHTS Assay for Inhibitors of the Six1/Eya2 Interaction. 360,000 compounds, 0.56% hits. AID 651725, 2012. Homeobox protein SIX1 (Homo sapiens) + Protein phosphatase EYA2 (Homo sapiens), …. AlphaScreen GST-Six1/His-Eya2 binding, biochemical; hits give low values. activity change, % (no concentration beside the values)
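Compounds are tested against tagged Six1 and Eya2 proteins bridged by glutathione donor and nickel acceptor beads; after a one-hour incubation at 37 °C without light, AlphaScreen emission is recorded.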
Hits are given with their value; n = inactive; u = inconclusive; x = no result given; ! = not active in a repeat. Rule as the data show it, unless noted: active = activity change below about -65%; inconclusive = mostly about -30% to -63%; inactive = weaker than that.

SMILES	uPA generation	MBNL1 CUG block	Mito fusion act	CtBP-E1A inh	Six1-Eya2 inh
COc1ccc(C2=Nn3c(nnc3-c3ccco3)SC2)cc1OC	n	u	n	-87	-71
CN1C[C@H](C(=O)N[C@]2(C)O[C@@]3(O)[C@@H]4CCCN4C(=O)[C@H](Cc4ccccc4)N3C2=O)C[C@@H]2c3cccc4[nH]cc(c34)C[C@H]21	x	x	n	x	x
Cc1cc(-c2ccccc2)nc(Oc2ccc(C(C)(C)C)cc2)c1S(C)(=O)=O	n	n	8.91µM	n	n
COC(=O)N1C(=O)[C@](c2ccccc2)(C2CCCCC2)N1C(=O)OC	u	n	n	n	n
O=C1CSC(=S)N1N=C1CCCCCC1	n	n	n	n	-80
Cc1cccc(S(=O)(=O)NC(=O)C2(C)CCN2C(=O)Cc2cccs2)c1 (stereo not given)	x	x	x	n	n
COC(=O)Cc1cc(=O)n(-c2nc3ccccc3[nH]2)[nH]1	x	n	n	-86	-92
O=c1[nH]c2cnn(-c3ccccc3)c2c(=O)n1O	n	x	x	n	n
O=C(CNC(=O)c1ccncc1)N/N=C/c1cc(Br)ccc1O	n	x	n	-66	u
COc1ccc(CC(N)c2csc(Nc3cc(NCCCO)ncn3)n2)cc1 (stereo not given)	x	x	x	-93	-91
O=C(CNC(=O)c1ccccc1)N/N=C/c1cc(Br)ccc1O	n	n	n	n	-65
CCOc1ccccc1/C=N/NC(=O)c1cccc(S(=O)(=O)N(CC)CC)c1	n	n	n	n	n
O=C1NC[C@H](CCCCN2C[C@H](Cc3ccc(O)cc3)N(Cc3ccccc3)C(=O)C2=O)N(CCc2ccc(O)cc2)C1=O	x	x	x	n	n
NNC(=O)c1ccc(CSc2cccc3cccnc23)cc1	n	n	n	n	n
CC/C(=N\Nc1ccccc1[N+](=O)[O-])c1ccc(O)cc1	n	u	n	-71.4	u
O=C1/C(=C/c2cccs2)CCC/C1=C\c1cccs1	n	n	n	n	u
C/C(=N\Nc1ncc(Cl)cc1Cl)c1ccccn1	n	n	n	-66	-87
C/C=C(\C)C(=O)NCCN1C2=NC[C@H](C(C)C)N2C[C@@H]1Cc1ccc(OC)cc1	n	n	n	-70.3	-72.3
CCCc1cc(-n2ccnc2C)n2c(nc3ccccc32)c1C#N	n	x	x	n	n
CCOc1ncccc1C(=O)OC(C)C(=O)Nc1ccc(N2CCOCC2)cc1 (stereo not given)	n	x	x	x	n
O=C(Nc1ccc(C(=O)N2CCCCC2)cc1)C1CC1	n	x	x	n	n
CC(C)Cn1cc(-c2cccc3nccn23)cn1	x	x	x	n	n
CCOC(=O)[C@]12CCC=C1N(Cc1ccc(Cl)cc1Cl)C(=O)[C@H](CC(=O)NCc1cccs1)C2	x	x	x	n	n
N=C(N)c1ccc(N)cc1	n	x	n	n	n
COc1ccc(Cl)cc1NC(=O)CN(C)CC(=O)Nc1cc(OC)c(OC)c(OC)c1	3.55µM	n	n	n	n
SMILES	uPA generation	MBNL1 CUG block	Mito fusion act	CtBP-E1A inh	Six1-Eya2 inh
CCN1C[C@@H]2[C@@H]3C(=O)N(Cc4ccccc4)C(=O)[C@@H]3[C@](Cc3ccccc3)(C1=O)N2C(=O)c1ccc(Br)cc1	n	x	x	n	n
CC(=O)C(=Nc1ccccc1Cl)NNc1ccc(Cl)cc1	n	n	u	u	-73
NC(COCc1ccccc1)c1csc(Nc2ncccn2)n1 (stereo not given)	x	x	x	-85	-81
O=C1C(=O)c2cccnc2-c2ncccc21	x	x	x	-80	-83
Cc1cccc(/C=N/N(CCO)C2=NS(=O)(=O)c3ccccc32)c1	n	n	n	-81	u
O=C(NNc1ccccn1)C(=O)NNS(=O)(=O)c1ccc(Cl)cc1	n	n	n	u	-85
CNc1cccnc1C=NNC(N)=S	n	x	x	n	-88.5
O=C(N/N=C/c1cc(Br)cc(Br)c1O)c1ccncc1	n	n	n	-92.9	-79.6
O=C(CSc1ccc(-c2cccc([N+](=O)[O-])c2)nn1)NCc1ccccc1	n	u	n	n	n
COc1ccc(S(=O)(=O)N(C)C[C@H]2Oc3c(cccc3N(C)C)C(=O)N([C@H](C)CO)C[C@@H]2C)cc1	n	x	x	x	n
COC(=O)c1ccccc1NC1=C/C(=N\S(=O)(=O)c2cccs2)c2ccccc2C1=O	n	u	n	u	-84.0!
O=c1oc2ccc(Cl)cc2nc1/C=C(\O)c1ccco1	u	n	n	n	n
S=C(Nc1ccccc1Cl)N(Cc1ccccc1)Cc1ccccn1	n	n	17.8µM	n	n
CN(C)S(=O)(=O)c1cccc2c1C(=O)c1ccccc1C2=O	n	u	n	n	n
CN(CC(=O)Nc1ccc(Cl)c(C(F)(F)F)c1)C(=O)CCCNC(=O)c1ccc(Cl)cc1	8.9µM	x	n	n	n
CC(=O)c1ccc2c(c1)C1C=CCC1C(c1cc3c(cc1Br)OCO3)N2 (stereo not given)	u	x	13µM	n	n
COc1ccc(Nc2ccnc3ccccc23)cc1	n	u	n	n	n
Cc1ccc(CC(=O)Nc2nc3ccccc3s2)cc1	n	n	n	n	n
Cn1ncc(Cl)c1C(=O)N/N=C/c1ccccn1	n	u	n	-75	-80
